Results reported in PubChem BioAssay (NCI).
The panel holds about 83,000 compounds, 20% with a hit somewhere; the sample as a whole holds those more often.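 Results are percent growth after 48 hours of single-concentration exposure. 100 means growth as in untreated cells, lower positive values show inhibition; negative values down to -100 show cell death.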 Values without a mark were called inactive. Active and inactive are the calls of the source. The calls were made as follows: active = growth percent below 10; inactive = the rest.

How the values were obtained:
Experiment in all cases: NCI-60 one-dose screen, 48 h (100 = growth as untreated, 0 = no growth, -100 = all killed)
Details in all cases: 10 µM unless noted
HCT-15 colon = system: HCT-15 colon
HT29 colon = system: HT29 colon
SNB-19 CNS = system: SNB-19 CNS
U251 CNS = system: U251 CNS
PC-3 prostate = system: PC-3 prostate
SK-MEL-5 melanoma = system: SK-MEL-5 melanoma
UACC-62 melanoma = system: UACC-62 melanoma
LOX IMVI melanoma = system: LOX IMVI melanoma
SK-MEL-28 melanoma = system: SK-MEL-28 melanoma

Structure (SMILES) | growth (HCT-15 colon) | growth (HT29 colon) | growth (SNB-19 CNS) | growth (U251 CNS) | growth (PC-3 prostate) | growth (SK-MEL-5 melanoma) | growth (UACC-62 melanoma) | growth (LOX IMVI melanoma) | growth (SK-MEL-28 melanoma)
Cc1nc2sc(C(=O)Nc3cccc4c3OCCO4)c(N)c2cc1C(C)O (configuration not stated) | 21.4% | 3.68% (active) | 34.3% | 28.7% | 32.6% | 29.7% | 22% | 33% | 66.6%
Cc1cc(N/N=C/c2nc(-c3ccc(Cl)cc3)oc2C)c2cc(Cl)ccc2n1 | -52.6% (active) | -51.2% (active) | 29.3% | -54.5% (active) | 67% | 95.1% | 29.7% | -66.7% (active) | 10.3%
O=C(Nc1ccc(Oc2ccc(F)cc2)c(Cl)c1)c1cccnc1 | 84.3% | 88.5% | 93.2% | 89% | 90.7% | 79.5% | 81.3% | 91.2% | 103%
O=[N+]([O-])c1cccc(-c2nc3sccn3c2-c2ccnc(NCCCNS(=O)(=O)c3ccc(Br)cc3)n2)c1 | 34.1% | 57.1% | 87.4% | 83.8% | 24.5% | -15.6% (active) | 2.78% (active) | 38.4% | 76.9%
CC(C)[C@@H]1CC[C@]2(C(=O)NCCCCN=C(N)N)CC[C@]3(C)[C@H](CC[C@@H]4[C@@]5(C)CCC(=O)C(C)(C)[C@@H]5CC[C@]43C)[C@@H]12 | 96.4% | 40.2% | 41.9% | 30.8% | 46.6% | 20.4% | 48.2% | 69.9% | 15.6%
COc1ccc(C2c3ccc4ccccc4c3Oc3ncnc(N)c32)cc1 (configuration not stated) | 88.5% | 104% | 91.2% | 92.8% | 71.9% | 85.5% | 66.9% | 76.5% | 91.9%
NC(=S)N/N=C/c1ccc(OCc2ccccc2)cc1 | 47.8% | 47.7% | 73.1% | 71.8% | 64.2% | 86.4% | 61.8% | 82.1% | 80%
O=C1CCc2c(sc3[nH]c(=S)n(Cc4ccccc4)c(=O)c23)C1 | 7.5% (active) | 79.6% | 11.8% | 8.09% (active) | 13.9% | -75.6% (active) | 8.72% (active) | 11.7% | 25%
CCCCCCNC(=O)Oc1ccc(/C(=C(\C)c2ccccc2)c2ccc(OCCN(CC)CC)cc2)cc1 | 4.48% (active) | -16.1% (active) | 63.6% | 38.2% | 45.4% | 41.9% | 18.4% | 67.8% | 61.1%
O=C(O)c1cn(C2CC2)c2cc(N3CCN(Cc4nc5c(cnn5-c5ccc([N+](=O)[O-])cc5)c(=O)[nH]4)CC3)c(F)cc2c1=O | 102% | 102% | 106% | 106% | 93.9% | 99% | 86.6% | 101% | 106%
COc1ccc(-n2cc(-c3ccccc3)c3c(SCC(=O)N/N=C/c4ccc([N+](=O)[O-])cc4)ncnc32)cc1 | 108% | 114% | 99.7% | 104% | 96.4% | 100% | 97.5% | 94.2% | 110%
O=C1/C(=C/c2ccccc2)CN(CCC(=O)N2C/C(=C\c3ccccc3)C(=O)/C(=C/c3ccccc3)C2)C/C1=C\c1ccccc1 | 18.8% | -13.5% (active) | 52.9% | 8.91% (active) | 51.3% | 60.5% | 70.2% | -51.4% (active) | 91.9%
CCC(=O)Oc1ccc(/C(=C(\C)c2ccccc2)c2ccc(OCCN(CC)CC)cc2)cc1 | 54.3% | 7.83% (active) | 87.8% | 71.6% | 66.7% | 74.8% | 93.4% | 87.8% | 80.3%
COCCOC(=O)C1=C(C)NC(=S)NC1c1ccc2c(c1)OCO2 (configuration not stated) | 102% | 96.7% | 100% | 104% | 95.7% | 97.6% | 102% | 101% | 114%
COc1cc(NCCCCCN=C(N)NC(N)=NC(C)C)c2ncccc2c1 | 110% | 54.2% | 33.2% | 20.5% | 32.8% | 5.87% (active) | 36.8% | 9.91% (active) | 60.1%
COc1cc(NC(N)=NCC(C)(C)COc2ccc(C(F)(F)F)cc2)cnc1C#N | 59.9% | 26.9% | 70.6% | 59.9% | 49.3% | 26.9% | 61.7% | 67.1% | 85.5%
COc1cc2nc3cc([N+](=O)[O-])ccc3c(NCCCNCC(C)(C)O)c2cc1OC | 21.9% | -52.4% (active) | -26.1% (active) | -68.9% (active) | -61.8% (active) | -94.5% (active) | -76.1% (active) | -58.4% (active) | -64% (active)
CN1CCN(Cc2ccc(NC(=O)c3cncc(C#Cc4cncc5nccnc45)c3)cc2C(F)(F)F)CC1 | 40.6% | 22.7% | 92.1% | 76.3% | 67.6% | 41.9% | 16.6% | -7.67% (active) | 13.3%
CCCCNC(=O)NS(=O)(=O)c1ccc(N2N=C(c3cc(C)ccc3C)CC2c2cc(OC)c(OC)c(OC)c2)cc1 (configuration not stated) | 48.6% | 72.2% | 68% | 51.3% | 36.9% | 6.28% (active) | 49.5% | 9.68% (active) | 18.6%
Nc1c(C(=O)Nc2cccc3c2OCCO3)sc2nc3c(cc12)C(=O)CCC3 | 30.1% | 13.5% | 33.3% | 33% | 33.9% | 24% | 23.5% | 41.8% | 60%
COc1cc(NCCCCN=C(N)NC(N)=NC(C)C)c2ncccc2c1 | 122% | 53.9% | 55.9% | 50% | 22.9% | 17% | 77% | 46.6% | 86.4%
c1ccc2sc(SCCCn3ccnc3)nc2c1 | 98.3% | 67% | 94% | 88.2% | 80.1% | 92.1% | 87.8% | 96.5% | 109%
C/C(Cc1ccc(Cl)cc1)=C(\c1ccc(OCCN2CCCCCC2)cc1)c1ccc(OC(=O)Cc2ccccc2)cc1 | 32.6% | 9.8% (active) | 74.4% | 42.5% | 54.2% | 84.1% | 75.1% | 78.3% | 71.3%
Nc1c(C(=O)Nc2cccc3c2OCCO3)sc2nc3c(cc12)CN(Cc1ccccc1)CC3 | 42.5% | 35.3% | 60.4% | 56.9% | 55.1% | 60.8% | 49.3% | 53.2% | 75.4%
COc1ccc(-c2cc(=O)[nH]c3c(OC)c4ccccc4c(OC)c23)cc1 | 26.3% | 2.07% (active) | 50.5% | 23.8% | 14.8% | 18.8% | 21.1% | 46.9% | 56.6%
C=C1CC2(OC1=O)C(=O)Nc1ccccc12 (configuration not stated) | 23% | 42.7% | 88.3% | 91.2% | 73.6% | 81.2% | 72.9% | 35.3% | 63.8%
CC(=O)O[C@H]1CC[C@]2(C)[C@H]3CC[C@@H]4[C@H]5[C@H](C(C)C)CC[C@]5(C(=O)OCC(CO)(CO)N=C(N)N)CC[C@@]4(C)[C@]3(C)CC[C@H]2C1(C)C | 10.4% | -69% (active) | 58.5% | -96.4% (active) | 41.2% | 81.2% | 86.8% | -48.8% (active) | 84.9%
COc1ccc(/C=N\NC(=O)CN2CCN(c3cc4c(cc3F)c(=O)c(C(=O)N/N=C/c3ccc(OC)cc3)cn4C3CC3)CC2)cc1 | 76.6% | 90.2% | 86.2% | 95% | 71.9% | 72.2% | 83.3% | 90.1% | 93.9%
